Pol eta inh = qHTS for Inhibitors of Polymerase Eta; DNA polymerase eta (Homo sapiens), Q9Y253; recombinant Pol eta, fluorescent DNA replication assay; Potency, µM (top dose mostly 114 µM), without a hit: top-dose activity change, negative = inhibition, usual class: inhibitors; 390,000 compounds, 1.2% hits; AID 588591, 2011; further: on the % scale 0 is the no-effect control and ±100 the full control effect
Target sequence (Q9Y253 whole entry, looked up): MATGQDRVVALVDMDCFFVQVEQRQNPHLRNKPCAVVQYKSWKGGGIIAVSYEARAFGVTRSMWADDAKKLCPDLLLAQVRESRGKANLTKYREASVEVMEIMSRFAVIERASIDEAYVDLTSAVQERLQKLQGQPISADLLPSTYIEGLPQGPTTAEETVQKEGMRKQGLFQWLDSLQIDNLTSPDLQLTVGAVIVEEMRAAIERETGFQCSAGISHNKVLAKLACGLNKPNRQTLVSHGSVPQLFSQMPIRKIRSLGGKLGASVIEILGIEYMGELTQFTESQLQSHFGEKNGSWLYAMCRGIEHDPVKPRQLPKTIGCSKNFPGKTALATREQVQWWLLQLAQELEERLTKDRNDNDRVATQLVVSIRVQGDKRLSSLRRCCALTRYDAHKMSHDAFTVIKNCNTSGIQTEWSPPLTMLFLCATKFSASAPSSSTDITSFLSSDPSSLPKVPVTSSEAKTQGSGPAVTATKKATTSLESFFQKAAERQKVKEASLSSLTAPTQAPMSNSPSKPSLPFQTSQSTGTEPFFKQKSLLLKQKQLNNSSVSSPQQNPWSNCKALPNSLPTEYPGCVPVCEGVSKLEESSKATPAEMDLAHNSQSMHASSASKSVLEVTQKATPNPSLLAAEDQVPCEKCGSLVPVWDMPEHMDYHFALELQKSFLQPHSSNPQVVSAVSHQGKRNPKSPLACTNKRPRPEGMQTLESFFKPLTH
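Fluorescent replication assay: 50 nM final substrate added after a 15 min room-temperature compound preincubation with 10 nM enzyme. Signal taken at 0 min and again at 10 min.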
POLK inh = qHTS for Inhibitors of Polymerase Kappa; DNA polymerase kappa (Homo sapiens), Q9UBT6; purified Pol kappa, fluorescent DNA synthesis assay, 10 min; Potency, µM (doses to about 107 µM), inactives show top-dose activity, negative = inhibition, usual class: inhibitors; 400,000 compounds, 0.53% hits; further: on the % scale 0 is the no-effect control and ±100 the full control effect
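Activity was followed as the change in fluorescence between reads at 0 and 10 min after starting the reaction with 50 nM substrate. Beforehand, 10 nM polymerase had been preincubated with compound for 15 min at room temperature.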
FEN1 inhibitor = qHTS Assay for the Inhibitors of Human Flap endonuclease 1 (FEN1); P39748; AID 588795, 2011; 390,000 compounds, 0.35% hits; Potency, µM (highest dose often 114 µM), for inactives: top-dose activity change, negative = inhibition, actives largely listed as inhibitors; Recombinant FEN1 flap cleavage, fluorescence, 15 min; further: on the % scale 0 is the no-effect control and ±100 the full control effect; nearly all actives have a fitted effect of over 65% in size
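Read-out was taken twice, immediately and after 15 min, following addition of 50 nM substrate to 10 nM FEN1 that had sat with test compound for 15 min at room temperature. Curves came from a four-parameter Hill model.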
POLB inh = qHTS Assay for Inhibitors of DNA Polymerase Beta; P06746; Pol beta primer extension/strand displacement, fluorescence kinetic; Potency, µM (top dose mostly 114 µM), without a hit: at the top dose activity change, negative = inhibition, hits mostly inhibitors; 340,000 compounds, 1.3% hits; AID 485314, 2010; further: on the % scale 0 is the no-effect control and ±100 the full control effect
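Homogeneous kinetic assay of primer extension and strand displacement by 10 nM Pol beta, preincubated 15 min at room temperature with compound before 50 nM substrate (final) was added. Read at 0 and 10 min; four-parameter Hill fit.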
WRN inhibitor = qHTS for Inhibitors of WRN Helicase; 360,000 compounds, 0.46% hits; WRN helicase unwinding, fluorescent forked duplex, kinetic; Bifunctional 3'-5' exonuclease/ATP-dependent helicase WRN (Homo sapiens), Q14191; Potency, µM (doses to about 114 µM), without a hit: top-dose activity change, negative = inhibition, hits mostly inhibitors; AID 651768, 2012; further: on the % scale 0 is the no-effect control and ±100 the full control effect; nearly all actives have a fitted effect of over 55% in size
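Primary qHTS, 1536-well format. 20 nM WRN + compound, 15 min RT; start with 100 nM forked fluorophore/quencher duplex, 2 mM ATP (final); kinetic read ex 525/em 598 nm.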
POLI inh = qHTS for Inhibitors of Polymerase Iota. DNA polymerase iota (Homo sapiens), Q9UNA4. Pol iota fluorescent replication assay, 10 min. Potency, µM (top dose mostly 115 µM), for the others: top-dose activity, negative = inhibition, usual class: inhibitors. 390,000 compounds, 1% hits. AID 588590, 2011
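Fluorescent replication assay read twice, at 0 min and 10 min after adding 50 nM (final) substrate. Enzyme (10 nM) and compounds were first incubated 15 min at room temperature; enzyme-free buffer wells were negative controls.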
* marks the source's active call; other numbers are inactive results; u = inconclusive; x = no result shown; [ ] = another dose, or the depositor's remark. Sampled rows, rich in hits. Any-hit rate of the full collection: about 2.4%. The call rests on the fitted dose curve; in most records, active means well fitted curve in the direction sought with a large enough effect; inconclusive means small, poorly fitted or top-dose-only effect, or another doubt; inactive means no such curve, though single readings can be large; an effect the other way counts as inactive or inconclusive. Potency means the concentration at half of the fitted maximal effect.

SMILES	Pol eta inh	POLK inh	FEN1 inhibitor	POLB inh	WRN inhibitor	POLI inh
CCn1c(SCC(=O)Nc2cccc(NC(C)=O)c2)nnc1-c1ccco1	-9%	-22%	-5%	16%	-6%	167%
CCC(C(=O)Nc1ccc(C)c(Cl)c1)n1c(=O)c(-c2ccccc2NC(C)=O)nc2ccccc21 (stereo not drawn)	x	3%	16%	3%	x	-28%
COc1cc(/C=C2\C(=O)NN(c3ccc(C)cc3)C2=O)cc([N+](=O)[O-])c1O	22µM*	-26%	-5%	u	u	-11%
O=[N+]([O-])c1cc(CN(CCO)CCO)ccc1O	u	u	-10%	50µM*	-31%	25µM*
COc1ccc(C(CC(=O)c2ccccc2)C2CCCCC2=O)cc1 (stereo not drawn)	-9%	-1%	-9%	-1%	-30%[57.1 µM]	33%
COc1cc(-c2cnc3c(NC(C)=O)cc(-c4cccc(C(=O)NCCO)c4)cn23)cc(OC)c1OC	x	x	x	x	-3%	x
CCc1cccc(NC(=O)c2ccc(Cn3c(=O)[nH]c4ccsc4c3=O)cc2)c1	u	1%	-13%	45µM*	-28%[11.6 µM]	-7%
COc1ccccc1C(=O)NC(=O)COC(=O)c1nccnc1N	18µM*	-22%	0%	x	-12%	3%
O=C(Nc1nnc(S(=O)(=O)N2CCc3ccccc32)s1)c1cccc(Cl)c1	89µM*	-18%	20%	4%	x	14%
Cc1ccc(NC(=O)CN2C(=O)N/C(=C/c3ccc(N4CCOCC4)cc3)C2=O)cc1	-15%	-3%	-7%	-7%	-29%[57.1 µM]	39%
CC1CCN(S(=O)(=O)c2ccc3c(c2)CCN3C(=O)Nc2ccccc2Br)CC1	x	0%	9%	44%	x	13%
COc1ccc2nc(SCC(=O)Nc3ccccc3)[nH]c2c1	-15%	-11%	-1%	28µM*	0%	-15%
c1ccc(CCNc2ccnc3cc4ccccc4cc23)cc1	-21%	-14%	50µM*	22µM*	-19%	81%
COc1cccc(-c2nc(NC3CC3)c3ccccc3n2)c1	x	-13%[60.1 µM]	x	x	x	x
CCOc1cc(/C=C2\NC(=O)NC2=O)cc([N+](=O)[O-])c1O	-14%	-22%	-17%	5%	-9%	55%
CC(=O)SC1CC2=CC(=O)CC[C@]2(C)C2CC[C@@]3(C)C(CC[C@@]34CCC(=O)O4)C12 (stereo partly drawn)	x	-12%[60.1 µM]	x	x	x	x
C/C=C(\C)C(=O)OC1CC(C)(C)C[C@H]2C3=CC[C@@H]4[C@@]5(C)CCC(O[C@@H]6O[C@@H](C(=O)O)[C@@H](O)C(O[C@@H]7OC[C@H](O)[C@@H](O)[C@@H]7O[C@@H]7OC(CO)C(O)[C@@H](O)[C@@H]7O)C6O[C@@H]6OC(CO)C(O)C(O)C6O)[C@@](C)(CO)[C@@H]5CC[C@]4(C)[C@]3(C)CC(O)[C@@]12CO (stereo partly drawn)	u	-22%	-13%	x	-12%	13µM*
O=C(COC(=O)c1ccc(S(=O)(=O)NCc2ccco2)cc1)NCC1CCCCC1	u	-31%	8%	35µM*	u	u
COc1ccc(Oc2ncc3ncc(=O)n(C[C@H]4CCCO4)c3n2)cc1	x	0%[60.1 µM]	x	x	x	x
O=C(CSc1nnc(Cc2csc(Nc3cccc(Cl)c3)n2)o1)N1CCc2ccccc21	u	-28%	-2%	1%	-36%	79µM*
CC(NC(=O)COC(=O)c1ccc([N+](=O)[O-])s1)c1ccccc1 (stereo not drawn)	u	-25%	-23%	16µM*	-7%	u
COc1cc(/C=N/N2C(C)CCCC2C)cc(Br)c1O (stereo not drawn)	-12%	1%	-3%	8%	5%	-21%
COc1ccc(/C=N/NC(=O)Cc2ccc(Cl)cc2)cc1OC	-8%	3%	8%	-5%	-23%[57.1 µM]	68%
